Laboratory results taken from PubChem BioAssay (NCATS).
Values joined by “and” are separate entries in the source; they are usually repeats but may differ in a detail not shown here. Identical values can stand only once. Records with an inconclusive call do not appear. Active and inactive are the calls of the source. Unless noted, the call rests on the fitted dose curve; in most records, active means well fitted curve in the direction sought with a large enough effect; inconclusive means small, poorly fitted or top-dose-only effect, or another doubt; inactive means no such curve, though single readings can be large; an effect the other way counts as inactive or inconclusive.

How the values were obtained:
[1] = molecular target: Glucocorticoid receptor (Homo sapiens) (UniProt P04150); assay: GR-GFP Redistribution (AID 450;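 active means compounds whose dose series gives a full or clear partial fitted curve of increased nuclear translocation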; further: potency means the concentration at half of the fitted maximal effect); conditions: U2OS GR-GFP nuclear translocation, laser cytometry, 2 h
Chain of Glucocorticoid receptor (Homo sapiens) (P04150 whole entry, looked up, the tested form may be a part): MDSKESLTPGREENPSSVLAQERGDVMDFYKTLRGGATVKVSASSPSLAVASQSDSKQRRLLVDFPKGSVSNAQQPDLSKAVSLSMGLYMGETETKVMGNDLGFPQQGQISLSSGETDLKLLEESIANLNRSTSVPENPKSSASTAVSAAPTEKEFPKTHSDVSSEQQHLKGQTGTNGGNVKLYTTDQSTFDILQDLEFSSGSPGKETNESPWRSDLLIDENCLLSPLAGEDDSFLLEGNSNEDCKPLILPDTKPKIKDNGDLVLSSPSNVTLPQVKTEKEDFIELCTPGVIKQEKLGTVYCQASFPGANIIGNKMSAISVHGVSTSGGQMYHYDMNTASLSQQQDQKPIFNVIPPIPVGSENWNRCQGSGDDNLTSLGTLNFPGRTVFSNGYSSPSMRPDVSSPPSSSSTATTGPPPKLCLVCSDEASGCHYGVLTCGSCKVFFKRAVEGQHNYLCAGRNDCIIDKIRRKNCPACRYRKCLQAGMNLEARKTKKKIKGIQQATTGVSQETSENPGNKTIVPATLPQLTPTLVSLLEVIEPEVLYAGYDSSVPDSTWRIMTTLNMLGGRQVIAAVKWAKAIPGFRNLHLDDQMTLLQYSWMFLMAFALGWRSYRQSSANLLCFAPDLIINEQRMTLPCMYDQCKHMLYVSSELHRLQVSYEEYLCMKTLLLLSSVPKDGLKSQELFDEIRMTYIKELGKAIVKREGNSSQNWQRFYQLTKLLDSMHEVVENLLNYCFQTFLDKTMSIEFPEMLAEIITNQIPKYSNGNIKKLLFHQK

[2] = molecular target: Glucocorticoid receptor (Homo sapiens) (UniProt P04150); assay: GR-EFC Redistribution (AID 451; calls by dose curve; further: potency means the concentration at half of the fitted maximal effect); conditions: CHO-K1 GR-EFC translocation, beta-gal luminescence, 2 h
Summary of the method: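 CHO-K1 cells expressing nuclear EA and GR-ED fragments of b-gal; compounds titrated up to 46 uM final, 2 h at 37 C. GR nuclear translocation read as complemented b-gal luminescence after 1 h RT detection.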

[3] = molecular target: Mitogen-activated protein kinase 10 (Mus musculus) (UniProt Q61831); assay: JNK3 AlphaScreen Assay (AID 530; active means well fitted curve in either direction with a large enough effect, not every such curve was filed as active;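 further: kinase came from lysate of stimulated human HepG2 cells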; further: potency means the concentration at half of the fitted maximal effect;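 on activity change, negative = inhibition: signal reports phosphorylation of biotinylated GST-cJun 1-79 at Ser73 with 10 µM ATP; on the % scale 0 is the no-effect control and ±100 the full control effect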); conditions: JNK3 lysate, c-Jun phosphorylation; series mostly up to 57.1 µM
Summary of the method: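 HepG2 lysate (IL-1b/TNFa pre-activated) + biotin-GST-cJun 1-79 + anti-pSer73 cJun; cpd titration, 15 min RT; ATP 10 uM start; Tris pH 7.6, MgCl2, DTT, vanadate; beads in EDTA buffer; AlphaScreen.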

[4] = molecular target: Cytochrome P450 3A4 (Homo sapiens) (UniProt P08684); assay: qHTS Assay for Activators of Cytochrome P450 3A4 (AID 885); conditions: recombinant CYP3A4, Luciferin-PPXE luminescence, 60 min; series mostly up to 57.1 µM; further: nearly all actives have a fitted effect of over 65% in size
Chain of Cytochrome P450 3A4 (Homo sapiens) (P08684 whole entry, looked up): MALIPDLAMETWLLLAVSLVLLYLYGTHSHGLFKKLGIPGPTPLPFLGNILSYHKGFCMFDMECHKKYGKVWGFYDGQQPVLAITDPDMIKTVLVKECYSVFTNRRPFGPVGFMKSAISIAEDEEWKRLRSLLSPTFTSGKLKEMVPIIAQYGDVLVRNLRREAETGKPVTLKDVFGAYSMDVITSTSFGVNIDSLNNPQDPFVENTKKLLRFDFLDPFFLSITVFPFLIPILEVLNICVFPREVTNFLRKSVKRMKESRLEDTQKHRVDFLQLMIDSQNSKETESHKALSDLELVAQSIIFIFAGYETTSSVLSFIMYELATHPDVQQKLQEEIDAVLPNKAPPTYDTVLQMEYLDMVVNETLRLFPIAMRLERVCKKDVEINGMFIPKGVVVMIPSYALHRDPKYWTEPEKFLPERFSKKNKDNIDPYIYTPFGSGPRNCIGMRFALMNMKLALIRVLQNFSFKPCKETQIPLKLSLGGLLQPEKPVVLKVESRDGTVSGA
Summary of the method: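 Human CYP3A4 dealkylates Luciferin-PPXE to luciferin, which luciferase detection converts to light. Substrate was at its KM (25uM), buffer 200mM KPO4, reaction 60 min at RT.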

[5] = molecular target: Ubiquitin carboxyl-terminal hydrolase 1 (Homo sapiens) (UniProt O94782); assay: Inhibitors of USP1/UAF1: Pilot qHTS (AID 504865); conditions: purified USP1/UAF1, Ub-rhodamine cleavage fluorescence; series mostly up to 114 µM;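 further: rhodamine fluorescence freed from ubiquitin-rhodamine substrate followed over time; top concentration of the series differs between compounds; on the % scale 0 is the no-effect control and ±100 the full control effect; nearly all actives have a fitted effect of over 35% in size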
Summary of the method: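 Kinetic fluorescence assay: 1nM USP1/UAF1, 15 min compound preincubation, then 150nM Ub-Rho; 480/540 nm.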

[6] = molecular target: DNA dC->dU-editing enzyme APOBEC-3G (Homo sapiens) (UniProt Q9HC16); assay: qHTS for inhibitors of Vif-A3G interactions: Validation (AID 588379); conditions: Vif-A3G protein interaction assay; series mostly up to 46.1 µM; further: potency means the concentration at half of the fitted maximal effect; on activity change, negative = inhibition: 0% is about no effect
Chain of DNA dC->dU-editing enzyme APOBEC-3G (Homo sapiens) (Q9HC16 whole entry, looked up): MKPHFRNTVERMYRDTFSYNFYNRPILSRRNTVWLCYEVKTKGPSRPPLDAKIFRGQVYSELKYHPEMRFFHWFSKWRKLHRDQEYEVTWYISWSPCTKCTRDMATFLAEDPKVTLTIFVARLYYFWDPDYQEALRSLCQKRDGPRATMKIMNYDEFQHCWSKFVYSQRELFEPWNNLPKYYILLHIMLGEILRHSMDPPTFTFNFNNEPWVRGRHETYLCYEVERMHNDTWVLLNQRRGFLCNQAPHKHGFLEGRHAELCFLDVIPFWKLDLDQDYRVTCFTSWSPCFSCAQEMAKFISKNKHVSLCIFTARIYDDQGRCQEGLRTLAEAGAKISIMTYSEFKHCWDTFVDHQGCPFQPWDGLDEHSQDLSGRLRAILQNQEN
Summary of the method: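 Yellow fluorescence (Ex 488, Em 500-530) of Vif-coexpressing HeLa A3G-eYFP cells, scanned by Acumen cytometer, reports blocked A3G degradation. Cells plated at 700/well overnight at 37 deg C before compound addition, then a further overnight compound incubation at 37 deg C.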

[7] = test system: Zika virus NS2B-NS3 protease; assay: Primary screen GU AMC qHTS for Zika virus inhibitors (AID 1347154); conditions: Zika NS2B-NS3 unlinked protease, AMC fluorogenic substrate; series mostly up to 54.1 µM;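 further: 0% = no-inhibitor control and -100% = no-enzyme control; nearly all actives have a fitted effect of over 70% in size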
Summary of the method: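 Unlinked Zika NS2B hydrophilic domain–NS3 protease complex at 25 nM in 10 mM Tris-HCl pH 8.0, 0.01% Tween 20, with an AMC peptide substrate. Fluorescence change (340/450 nm) over 15 min at room temperature, normalized to controls, fitted to 4-parameter Hill.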

[8] = Confirmatory qHTS for small molecule stabilizers of the endoplasmic reticulum resident proteome: Secreted ER Calcium Modulated Protein (SERCaMP) assay (AID 1508628); conditions: SERCaMP secreted luciferase ER calcium/proteostasis reporter; series mostly up to 76.3 µM; further: on the % scale 0 is the no-effect control and ±100 the full control effect; nearly all actives have a fitted effect of over 40% in size
Summary of the method: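 GLuc-SERCaMP-expressing SH-SY5Y cells, pretreated 16 h with compound, are challenged with thapsigargin to empty ER calcium stores; after 4 h, coelenterazine is added directly to the medium and luminescence is imaged.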

[9] = Primary qHTS for small molecule stabilizers of the endoplasmic reticulum resident proteome: Secreted ER Calcium Modulated Protein (SERCaMP) assay (AID 1508630); conditions: SH-SY5Y GLuc-SERCaMP (Gaussia luciferase released on ER calcium loss) secretion, thapsigargin, luminescence; series mostly up to 38.4 µM; further: on the % scale 0 is the no-effect control and ±100 the full control effect
Summary of the method: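 The SH-SY5Y reporter protocol was run at 3 concentrations up to 38.3 uM (primary) or 11 concentrations (follow-up): 16 h compound, 100 nM thapsigargin for 4 h, then extracellular luciferase luminescence.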

[10] = molecular target: Cytochrome P450 1A2 (Homo sapiens) (UniProt P05177); assay: p450-cyp1a2 (AID 410; calls by dose curve; further: potency means the concentration at half of the fitted maximal effect); conditions: recombinant CYP1A2, luciferin-ME demethylation, luminescence; series mostly up to 57 µM
Chain of Cytochrome P450 1A2 (Homo sapiens) (P05177 whole entry, looked up): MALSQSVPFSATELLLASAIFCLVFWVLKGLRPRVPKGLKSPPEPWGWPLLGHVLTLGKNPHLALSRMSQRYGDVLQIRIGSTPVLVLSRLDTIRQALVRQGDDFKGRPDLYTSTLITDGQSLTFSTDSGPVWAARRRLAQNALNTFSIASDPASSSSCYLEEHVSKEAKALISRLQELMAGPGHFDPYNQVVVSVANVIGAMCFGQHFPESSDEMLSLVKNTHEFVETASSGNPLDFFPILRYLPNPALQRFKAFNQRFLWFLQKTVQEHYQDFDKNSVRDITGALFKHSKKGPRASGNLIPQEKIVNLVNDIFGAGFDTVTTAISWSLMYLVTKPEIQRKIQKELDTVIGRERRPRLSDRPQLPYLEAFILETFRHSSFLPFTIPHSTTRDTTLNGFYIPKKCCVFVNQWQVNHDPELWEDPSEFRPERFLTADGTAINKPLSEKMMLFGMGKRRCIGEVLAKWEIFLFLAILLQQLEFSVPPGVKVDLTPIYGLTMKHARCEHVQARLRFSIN
Summary of the method: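 Read-out is luminescence from luciferin produced by CYP1A2 demethylation of Luciferin-ME (100uM, at Km). Detection reagent stopped the 60 min NADPH-dependent reaction; signals were normalized to 57 uM furafylline.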

[11] = molecular target: Cytochrome P450 2D6 (Homo sapiens) (UniProt P10635); assay: qHTS Assay for Inhibitors and Substrates of Cytochrome P450 2D6 (AID 891); conditions: recombinant CYP2D6, luciferin-ME EGE luminescence; series mostly up to 57.1 µM; further: potency means the concentration at half of the fitted maximal effect; nearly all actives have a fitted effect of over 60% in size
Summary of the method: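 Luminescent read-out of luciferin formed by 5 nM human CYP2D6 demethylating 30 uM Luciferin-ME EGE (Km level) over 60 min at room temperature after NADPH regeneration addition. Data normalized to full inhibition by 1.43 uM quinidine.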

[12] = molecular target: Cytochrome P450 2C19 (Homo sapiens) (UniProt P33261); assay: qHTS Assay for Inhibitors and Substrates of Cytochrome P450 2C19 (AID 899); conditions: recombinant CYP2C19, luciferin-H EGE luminescence; series mostly up to 57.1 µM; further: potency means the concentration at half of the fitted maximal effect; nearly all actives have a fitted effect of over 60% in size
Chain of Cytochrome P450 2C19 (Homo sapiens) (P33261 whole entry, looked up): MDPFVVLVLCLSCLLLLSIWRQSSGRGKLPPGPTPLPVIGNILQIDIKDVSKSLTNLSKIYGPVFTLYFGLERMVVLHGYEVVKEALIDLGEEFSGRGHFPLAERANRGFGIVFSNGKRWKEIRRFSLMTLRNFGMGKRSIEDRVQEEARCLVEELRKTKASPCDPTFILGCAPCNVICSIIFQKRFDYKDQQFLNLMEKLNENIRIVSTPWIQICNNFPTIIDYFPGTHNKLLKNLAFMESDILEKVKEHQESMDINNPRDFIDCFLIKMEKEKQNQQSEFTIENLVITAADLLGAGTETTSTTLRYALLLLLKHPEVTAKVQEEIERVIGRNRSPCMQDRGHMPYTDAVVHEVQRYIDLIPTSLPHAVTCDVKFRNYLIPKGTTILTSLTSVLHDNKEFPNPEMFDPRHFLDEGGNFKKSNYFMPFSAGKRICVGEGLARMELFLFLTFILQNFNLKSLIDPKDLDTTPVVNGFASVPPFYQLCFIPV
Summary of the method: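 Luminescent read-out of luciferin formed from Luciferin-H EGE (10uM, equal to KM). Enzyme 5nM in 50mM KPO4; compound added, 10 min at 37C, then NADPH regenerating system for 60 min at 37C. Full inhibition defined by 57uM ketoconazole.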

[13] = Counterscreen qHTS for small molecule stabilizers of the endoplasmic reticulum resident proteome: GLuc-NoTag assay (AID 1508627); conditions: Gaussia luciferase NoTag secretion counterscreen, luminescence, thapsigargin 100 nM for final 4 h; series mostly up to 76.4 µM; further: potency means the concentration at half of the fitted maximal effect;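 on activity change, negative = inhibition: SH-SY5Y cells given compound then 100 nM thapsigargin to empty ER calcium; 0% = thapsigargin alone and -100% = DMSO vehicle control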
Summary of the method: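 Counterscreen line: SH-SY5Y-GLuc-NoTag. Seed, 5 h; compound, 19 h; thapsigargin 100 nM, 4 h; 37C/5% CO2. Readout: secreted GLuc luminescence, coelenterazine 0.07x final, no lysis.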

[14] = Cell Viability qHTS for small molecule stabilizers of the endoplasmic reticulum resident proteome (AID 1508629); conditions: cell viability counter-screen, 100 nM thapsigargin for final 4 h;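 further: human SH-SY5Y neuroblastoma cells carrying the GLuc-SERCaMP reporter; compound exposure about 46 h in total before the viability read; on the % scale 0 is the no-effect control and ±100 the full control effect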
[15] = molecular target: 3',5'-cyclic-AMP phosphodiesterase 4B (Homo sapiens) (UniProt Q07343); assay: qHTS Assay for Inhibitors of PDE-IV (AID 607; active means well fitted activation curve with a large enough effect in the main read-out, with a control signal flat, not every such curve was filed as active; further: % of control where 0% means no effect); conditions: HEK293 ACTOne CNG channel cells, membrane potential fluorescence; series mostly up to 22.9 µM
Chain of 3',5'-cyclic-AMP phosphodiesterase 4B (Homo sapiens) (Q07343 whole entry, looked up): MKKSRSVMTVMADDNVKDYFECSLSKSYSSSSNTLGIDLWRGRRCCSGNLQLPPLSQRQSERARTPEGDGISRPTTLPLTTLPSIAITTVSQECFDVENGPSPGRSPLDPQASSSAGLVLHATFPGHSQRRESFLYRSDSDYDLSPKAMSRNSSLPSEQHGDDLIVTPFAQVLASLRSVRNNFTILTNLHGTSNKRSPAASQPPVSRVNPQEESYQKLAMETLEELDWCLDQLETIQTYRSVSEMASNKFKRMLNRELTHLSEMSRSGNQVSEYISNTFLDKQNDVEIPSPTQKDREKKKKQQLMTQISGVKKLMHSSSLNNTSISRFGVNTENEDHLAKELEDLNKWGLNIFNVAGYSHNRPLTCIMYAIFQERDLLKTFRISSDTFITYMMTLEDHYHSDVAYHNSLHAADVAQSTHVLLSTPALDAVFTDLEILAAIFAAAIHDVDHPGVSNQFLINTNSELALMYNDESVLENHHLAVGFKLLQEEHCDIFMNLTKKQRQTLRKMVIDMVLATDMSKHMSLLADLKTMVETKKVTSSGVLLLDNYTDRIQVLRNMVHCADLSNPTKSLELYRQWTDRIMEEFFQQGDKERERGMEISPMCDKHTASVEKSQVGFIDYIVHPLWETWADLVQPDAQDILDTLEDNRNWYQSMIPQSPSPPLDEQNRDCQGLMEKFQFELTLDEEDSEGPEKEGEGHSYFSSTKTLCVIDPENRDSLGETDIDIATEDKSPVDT
Summary of the method: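 HEK293 ACTOne cells with CNG channel (1000/well), endogenous PDE4; membrane potential dye, compounds up to 22.9 uM final. Fluorescence Ex 535/Em 590; RO 20-1724 (100 uM final) as reference.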

[16] = molecular target: Guanine nucleotide-binding protein G(i) subunit alpha-1 (Homo sapiens) (UniProt P63096); assay: qHTS Assay for Inhibitors of RGS12 GoLoco Motif Activity (Green Fluorophore) (AID 879); conditions: Galphai1/FITC-RGS12 GoLoco peptide, fluorescence polarization; series mostly up to 57.1 µM;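 further: 0% = labeled peptide with Gαi1 and full inhibition = labeled peptide alone without protein; negative values mean loss of peptide binding seen as reduced polarization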
Chain of Guanine nucleotide-binding protein G(i) subunit alpha-1 (Homo sapiens) (P63096 whole entry, looked up): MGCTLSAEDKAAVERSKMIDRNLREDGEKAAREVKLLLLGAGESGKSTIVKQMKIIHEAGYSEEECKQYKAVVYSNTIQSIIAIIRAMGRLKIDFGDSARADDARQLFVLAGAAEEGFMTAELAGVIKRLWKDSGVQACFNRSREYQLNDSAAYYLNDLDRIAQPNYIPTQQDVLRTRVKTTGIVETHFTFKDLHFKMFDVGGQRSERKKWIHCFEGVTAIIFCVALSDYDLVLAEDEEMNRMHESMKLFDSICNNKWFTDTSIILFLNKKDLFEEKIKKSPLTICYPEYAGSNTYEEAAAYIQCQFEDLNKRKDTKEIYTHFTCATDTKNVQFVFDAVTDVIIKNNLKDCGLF
Summary of the method: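 A drop in FITC polarization marked displacement of the FITC-tagged RGS12 GoLoco peptide (10 nM) from Gαi1 (50 nM). Compounds were incubated 10 min at room temperature in Tris pH 7.5 buffer containing 150 mM NaCl, 0.1 mM GDP and 0.05% NP40; unlabeled peptide titration served as control.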

[17] = molecular target: Cytochrome P450 2C9 (Homo sapiens) (UniProt P11712); assay: qHTS Assay for Inhibitors and Substrates of Cytochrome P450 2C9 (AID 883); conditions: recombinant CYP2C9, luciferin-H luminescence, 60 min; series mostly up to 57.1 µM; further: potency means the concentration at half of the fitted maximal effect; nearly all actives have a fitted effect of over 60% in size
Summary of the method: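 10nM CYP2C9 + 100uM Luciferin-H (=KM), 25mM KPO4; cpd 10 min 37C; NADPH regen, 60 min 37C; stop/detect with P450 Glo-Buffer 20 min; luminescence. Norm. to 57uM sulphaphenazole as full inhibition.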

[18] = qHTS Assay for Identification of Small Molecule Agonists for Thrombopoietin (TPO) Signaling Pathway (AID 917); conditions: TPO signaling pathway reporter cells, agonist qHTS, stimulated with TPO at its EC50; series mostly up to 38.5 µM; further: potency means the concentration at half of the fitted maximal effect
Summary of the method: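 Quantitative HTS for pathway activators: compounds were pin-transferred onto IL-3-starved Ba/F3 cells expressing human TPO receptor, TPO was added at its EC50 (26 pM final), and after 24 hrs at 37 C reporter luciferase was measured.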

[19] = molecular target: Muscarinic acetylcholine receptor M1 (Rattus norvegicus) (UniProt P08482); assay: qHTS Assay for Antagonists of Acetylcholine Muscarinic M1 Receptor: Measurement of IP-One Response (AID 944); conditions: CHO-M1 cells, IP-One HTRF, antagonist mode; series mostly up to 46.1 µM; further: potency means the concentration at half of the fitted maximal effect; nearly all actives have a fitted effect of over 75% in size
Summary of the method: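 Antagonism was measured as loss of carbachol-driven (EC80) IP1 accumulation in CHO cells carrying rat M1, using a homogeneous IP-One TR-FRET kit read at 620 and 665 nm.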

[20] = molecular target: Pyruvate kinase (Leishmania mexicana) (UniProt Q27686); assay: qHTS Validation Assay for Inhibitors of Leishmania Mexicana Pyruvate Kinase (AID 945); further: potency means the concentration at half of the fitted maximal effect; conditions: purified L. mexicana pyruvate kinase, enzyme activity, E451W mutant enzyme; series mostly up to 57.5 µM
Chain of Pyruvate kinase (Leishmania mexicana) (Q27686 2-499 E452W): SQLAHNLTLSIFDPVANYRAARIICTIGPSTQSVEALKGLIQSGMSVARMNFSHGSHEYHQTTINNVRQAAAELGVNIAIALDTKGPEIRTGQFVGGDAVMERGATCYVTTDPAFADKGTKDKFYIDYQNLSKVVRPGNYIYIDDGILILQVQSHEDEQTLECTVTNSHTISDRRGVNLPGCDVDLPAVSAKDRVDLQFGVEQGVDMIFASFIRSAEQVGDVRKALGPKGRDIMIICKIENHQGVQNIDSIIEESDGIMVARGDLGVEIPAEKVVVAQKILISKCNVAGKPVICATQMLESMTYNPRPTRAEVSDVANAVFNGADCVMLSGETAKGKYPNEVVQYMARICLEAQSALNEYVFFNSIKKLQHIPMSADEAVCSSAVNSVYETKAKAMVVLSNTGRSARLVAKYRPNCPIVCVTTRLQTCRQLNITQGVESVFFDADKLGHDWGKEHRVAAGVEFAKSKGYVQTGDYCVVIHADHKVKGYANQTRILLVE
Summary of the method: (§1)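 Pyruvate kinase activity of E451W LmPYK (0.2 nM) was followed as ATP output after 1 h at room temperature with 0.5 mM PEP and 0.1 mM ADP, detected by PKLight luminescence.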

[21] = molecular target: Pyruvate kinase PKM (Homo sapiens) (UniProt P14618); assay: qHTS Assay for Activators of Human Muscle Pyruvate Kinase (AID 954; active means well fitted curve in the direction sought with a large enough effect, not every such curve was filed as active;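 further: 0% = uninhibited enzyme and -100% = no enzyme or full thiadiazolimine inhibition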); conditions: purified human muscle pyruvate kinase, luciferase-coupled luminescence, 1 h; series mostly up to 57.5 µM
Chain of Pyruvate kinase PKM (Homo sapiens) (P14618 whole entry, looked up): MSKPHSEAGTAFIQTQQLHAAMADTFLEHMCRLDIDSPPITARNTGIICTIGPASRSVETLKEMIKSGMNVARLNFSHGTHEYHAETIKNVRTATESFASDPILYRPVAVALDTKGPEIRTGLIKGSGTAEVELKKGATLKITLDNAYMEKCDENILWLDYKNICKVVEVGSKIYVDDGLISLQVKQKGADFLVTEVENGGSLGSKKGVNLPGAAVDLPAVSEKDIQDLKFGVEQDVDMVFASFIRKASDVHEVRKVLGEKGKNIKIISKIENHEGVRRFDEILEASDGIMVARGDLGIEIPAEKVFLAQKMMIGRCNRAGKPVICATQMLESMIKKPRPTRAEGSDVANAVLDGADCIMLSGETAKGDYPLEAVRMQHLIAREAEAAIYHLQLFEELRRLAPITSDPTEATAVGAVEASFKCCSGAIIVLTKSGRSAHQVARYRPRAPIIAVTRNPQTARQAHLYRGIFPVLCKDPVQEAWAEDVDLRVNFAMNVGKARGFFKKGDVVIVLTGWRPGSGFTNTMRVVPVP
Summary of the method: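 Compound pinned into substrate mix (0.5 mM PEP, 0.1 mM ADP), then 0.1 nM PKM2 added; 1 h, RT. Stop/detection luciferase reagent added, luminescence read. Normalized to no-inhibition and no-enzyme or reference-inhibitor controls.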

[22] = molecular target: Pyruvate kinase PKM (Homo sapiens) (UniProt P14618); assay: qHTS Assay for Inhibitors of Human Muscle Pyruvate Kinase (AID 958); conditions: purified human PKM enzyme activity
Summary of the method: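 PKM2, human, >95% pure, 0.1 nM; PEP 0.5 mM (Km), ADP 0.1 mM; 50 mM imidazole pH 7.2, 50 mM KCl, 0.01% Tween 20, 0.05% BSA; 1 h RT; luciferase luminescence readout.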

[23] = molecular target: Pyruvate kinase (Leishmania mexicana) (UniProt Q27686); assay: qHTS Validation Assay for Activators of Leishmania Mexicana Pyruvate Kinase (AID 959); conditions: purified L. mexicana pyruvate kinase, enzyme activity; series mostly up to 57.5 µM
Summary of the method: as §1

[24] = molecular target: Alpha-galactosidase A (Homo sapiens) (UniProt P06280); assay: Counterscreen for Glucocerebrosidase Inhibitors: qHTS Assay for Human alpha-Galactosidase at pH 4.5 (AID 992); conditions: purified enzyme, fluorogenic substrate; series mostly up to 76.9 µM; further: 0% is about no effect
Summary of the method: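 Steps: enzyme (2 nM final), then compound across 0.7 nM to 77 uM, then 80 uM fluorogenic galactopyranoside substrate; incubate 20 min at room temperature; quench at pH 10; measure fluorescence at 365/440 nm.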

[25] = molecular target: alpha-glucosidase (Oryza sativa, rice) (UniProt Q653V4); assay: Counterscreen for Glucocerebrosidase Inhibitors: qHTS Assay for Rice alpha-Glucosidase at pH 5.0 (AID 997); conditions: rice alpha-glucosidase enzyme activity; series mostly up to 76.9 µM;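 further: 0% = full activity with enzyme and -100% = basal without enzyme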
Summary of the method: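 Endpoint fluorogenic assay at pH 5.0: compounds (0.7 nM to 77 uM) titrated against 4 nM rice enzyme and 400 uM 4-MU-alpha-glucoside for 20 min at room temperature; NaOH/glycine stop, read ex 365/em 440 nm, Hill-fitted AC50.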

O=S(=O)(c1cccc2cnccc12)N1CCNCC1
inactive: Potency [1] > 46 µM | Potency [2] > 46 µM | Potency [3] | Potency [4] | Potency [5] | Potency [6] | Potency [7] | Potency [8]

NCCCC[C@@H](N)C(=O)O
inactive: Potency [7] | Potency [9]

CN1CCN(C2=Cc3ccccc3Oc3ccc(Cl)cc32)CC1
active: Potency [10] 20 µM | Potency [11] 0.0398 µM | Potency [12] 3.98 µM
inactive: Potency [1] > 46 µM | Potency [2] > 46 µM | Potency [3] | Potency [4] | Potency [6] | Potency [7] | Potency [13] | max response [14] 13.7%

CCN(CC)CCCCN1c2ccccc2Oc2ccc(Cl)cc21
inactive: Potency [7] | Potency [8]

C[C@@]12CCC[C@H]1C1CC[C@H]3C[C@H](O)CC[C@]3(C)C1CC2 (some centres undefined)
inactive: Potency [7] | Potency [9]

CN(C)c1ccc(/C=C2/C(=O)Nc3ccccc32)cc1
inactive: Potency [1] > 46 µM | Potency [2] > 46 µM | Potency [15] | outcome [16] | Potency [4] | outcome [21] | Potency [23] | outcome [24] | outcome [25] | Potency [7] | max response [14] 8.84%
active: Potency [10] 398 nM and 100 nM | Potency [3] 5.01 µM | Potency [17] 5.01 µM | Potency [12] 20 µM | Potency [18] 0.0631 µM | Potency [19] 14.1 µM | Potency [20] 3.16 µM | Potency [22] 3.16 µM | Potency [6] 26.6 µM | Potency [13] 35.5 µM

COc1ccc(CCCOC(Cn2ccnc2)c2ccc(OC)cc2)cc1 (centres undefined)
inactive: Potency [7] | Potency [9]

H-EQKQLQ-OH
inactive: activity change, negative = inhibition [7] 7.08% [at 6.83 µM] | activity change, negative = inhibition [9] -18.8% [at 3.88 µM]

OC[C@H]1O[C@@H](n2cnc3c(N[C@H]4C[C@H]5CC[C@@H]4C5)ncnc32)[C@H](O)[C@@H]1O
inactive: Potency [7] | Potency [9]

CC(N)(COP(=O)(O)O)C(=O)O (centres undefined)
inactive: Potency [7] | Potency [9]
